These results are taken from PubChem BioAssay.

Molecules are shown by their SMILES. Activity calls are given as the source filed them.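 How the source made its calls: active means inhibition over a set limit, the all-compound mean plus 3 SD, in both replicate runs; inconclusive means over that limit in just one replicate run; inactive means at or under that limit in both runs.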

This assay in a line: inhibitors of the yeast RAM network, pilot screen, dse1pr::URA3 reporter, 5-FOA selection (AID 869).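 Further: 0% = DMSO wells with no growth and 100% = 10 µM 1-NA-PP1 with full growth; RAM network block rescues cells from 5-FOA so hits raise OD615 growth.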 The conditions noted are these: S. cerevisiae dse1pr::URA3 5-FOA growth, OD615, 2 d; at 10 µM; hits give high values; strain carries analog-sensitive mutant Cbk1 kinase.
As for `Cc1noc(C)c1S(=O)(=O)N1CCC(C(=O)N2CCC(N3CCCCC3)CC2)CC1`, the inhibition was 1.78% (inactive). `COc1ccc(CNc2nc3c(c(=O)[nH]c(=O)n3C)n2Cc2ccccc2C)cc1`: the inhibition is 2.08% (inactive). On to `Cc1ccc(-c2nc(-c3ccccc3)no2)c(Cl)c1`, for which the inhibition is 3.96% (inactive). To `Cc1nnc(Sc2nc3c(c(=O)[nH]c(=O)n3C)n2Cc2ccccc2Cl)s1` belongs 1.07% (inactive). With `COc1ccc(N2C(=O)CC(c3ccc(OC(C)C)cc3)C2=O)cc1` (centres undefined), the inhibition is 1.39% (inactive).

In the case of `Cc1ccc(-n2nnc3c(=O)n(CC(=O)OCc4ccccc4)cnc32)cc1`, the inhibition was 2.02% (inactive). To `Cc1cc(Oc2ccccc2)nc2ccc(O)cc12` belongs 1.14% (inactive); to `Cc1ccc(C(=O)N2CCN(c3ccccc3)CC2)cc1C`, 0.13% (inactive).

For `CC(=O)N1CCN(CCN=CC2=C(O)CC(c3cccs3)CC2=O)CC1` (centres undefined), the inhibition was -0.455% (inactive).

As for `Cc1cc(C)cc(OCCCCCNCCO)c1`, the inhibition is 2.79% (inactive).

For `Cc1ccnc(SCCn2c(N3CCC(C)CC3)nc3c2c(=O)[nH]c(=O)n3C)n1`, the inhibition was 0.24% (inactive). To `CN(CCCNC(=O)C1CCC(=O)N1Cc1ccc(F)cc1)c1ccccc1` (centres undefined) belongs 0.54% (inactive); to `COC(=O)Nc1c(C(=O)OC)cc(OC)c(OC)c1OC`, -0.495% (inactive). Take `CCCn1c(C(C)NC(C)=O)nc2ccccc21` (centres undefined): the inhibition is 1.3% (inactive).

Consider `CCC1CCCCN1Cc1ccc(OC)c(OC)c1` (centres undefined), for which the inhibition was 2.01% (inactive).

Consider `CCOC(=O)N1CCN(CC(=O)Nc2ccc(C)cc2)CC1`, for which the inhibition is 1.11% (inactive). Turning to `Cc1cccc(Cn2c(SCCN3CCOCC3)nc3c2c(=O)n(C)c(=O)n3C)c1`, the inhibition is 0.9% (inactive).

On to `COc1cccc(C(c2sc3ncnn3c2O)N2CCN(C(=O)c3ccco3)CC2)c1` (centres undefined), for which the inhibition was 0.91% (inactive). In the case of `CCN1CCN(C(=O)C2CCN(Cc3nc(-c4ccc(Cl)cc4)oc3C)CC2)CC1`, the inhibition is 2.88% (inactive). On to `CCOC(=O)CC1C(=O)NCCN1Cc1cccc(OC)c1` (centres undefined), for which the inhibition is 0.17% (inactive). To `COc1cccc(-c2nc3cc(C)ccc3o2)c1` belongs 1.08% (inactive); to `COCCSc1nc2c(c(=O)[nH]c(=O)n2C)n1CCC(C)C`, 1.55% (inactive). Regarding `O=C(CCCN1C(=O)CSc2ncccc21)N1CCN(Cc2ccccc2)CC1`, the inhibition is 2.33% (inactive). To `Cc1cc(C)n(C(=O)CCN2C(=O)c3ccccc3C2=O)n1` belongs -0.64% (inactive); to `CCCC(=O)c1ccc(N2CCCCCC2)c(F)c1`, 1.73% (inactive); to `O=C(Nc1c(C(=O)O)oc2ccc(Br)cc12)c1ccccc1`, 2.95% (inactive). The figure for `CCC(=O)Nc1sc2c(c1C(N)=O)CCN(C(C)=O)C2` is 1.94% (inactive); for `CS(=O)(=O)c1ccc(N)cc1` it is 2.72% (inactive); for `O=C1CC(c2cccnc2)c2cc3c(cc2N1)OCCO3` (centres undefined) it is 2.35% (inactive). To `COCCNC(=O)Cn1ncc2ccsc2c1=O` belongs 2.33% (inactive). Take `COc1cc(NC(=O)C2CCCN2S(=O)(=O)c2ccc3c(c2)CCC(=O)N3)cc(OC)c1` (centres undefined): the inhibition is 1.09% (inactive). As for `CC(C)n1c(SCc2ccccc2F)nc2c1c(=O)n(C)c(=O)n2C`, the inhibition was 1.15% (inactive). Turning to `CCOC(=O)c1c(C)oc2ccc(OC(=O)N3CCOCC3)cc12`, the inhibition was 0.115% (inactive). Consider `CCOC(=O)/C(C#N)=C1/C=Nc2ccccc2N1`, for which the inhibition was -0.42% (inactive).

Turning to `CNS(=O)(=O)c1ccc(Oc2ccc(S(=O)(=O)NC)cc2)cc1`, the inhibition was 2% (inactive). To `O=C(O)CN1C(=O)C2C3C=CC(C3)C2C1=O` (centres undefined) belongs 1.61% (inactive); to `Cc1cc(C)c(NC(=O)c2ccc(S(=O)(=O)N3CCOCC3)cc2)c(C)c1`, 0.57% (inactive); to `CC1=C(C(=O)N2CCOCC2)C(c2cccs2)NC(=O)N1` (centres undefined), 1.26% (inactive). To `Cc1ccc(OCC(=O)NCc2ccccn2)c(Br)c1` belongs 0.22% (inactive).
